# Test system: T1, MLK1
# T1 construct: gene MAP3K9
# Conditions: concentration: 1 μM,replicates: in singlicate; n = 1
# 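Also: KINOMEscan kinase panel screen.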
row,Compound,%Inh [%]
1,CCCC(=O)Nc1n[nH]c2ncccc12 [SB-601436],0
2,CC(C)S(=O)(=O)N1CCN(Cc2ccc3c(c2)nc(NC(=O)c2ccsc2)n3C[C@H](O)c2ccccc2)CC1 [GW635815],90.6
3,Cn1ccc2ncnc(Oc3ccc(NC(=O)Nc4cncc(C(F)(F)F)c4)c(Cl)c3)c21,0
4,CN(c1ccc2c(c1)nc(NCc1ccc(F)cc1)n2C)c1ccnc(Nc2ccc(CS(C)(=O)=O)cc2)n1.Cl [GW813244],24
5,C[C@@H](Oc1cc(-n2cnc3ccc(-c4ccncc4)cc32)sc1C(N)=O)c1ccccc1Cl [GSK483724],0
6,C[C@@H]1CNc2c(sc3ccc4nc(-c5ccncc5)ccc4c23)C(=O)N1,2
7,COc1cc(Nc2nccc(N3CCC(NC(=O)c4cccc(C#N)c4)C3)n2)cc(OC)c1OC (centres unmarked) [GSK1379751],52
8,Cn1ccc2ncnc(Oc3ccc(NC(=O)Nc4ccnc(C(F)(F)F)c4)c(Cl)c3)c21,8
9,Cn1cc(-c2cccc3c(N)c(C(N)=O)nnc23)cn1,8
10,CC(=O)Nc1nc2cnc(Nc3cc(NC(=O)c4cccc(CC(C)(C)C#N)c4)ccc3C)nc2s1,0
11,COc1cccc(CNC(=O)NC2CCN(c3ccnc(Nc4cc(OC)c(OC)c(OC)c4)n3)C2)c1 (centres unmarked) [GSK1379765],25
12,O=C(Nc1cccc(C(F)(F)F)c1)c1cccc(Oc2ccc3nccn3n2)c1,9
13,OCCn1cc(-c2cnc3nnn(Cc4ccc5ncccc5c4)c3n2)cn1,0
14,Cc1cccc(-c2nc(Nc3ccncc3)c3sccc3n2)n1 [GW869641],3
15,CS(=O)(=O)Nc1ccc(-c2ccnc3[nH]ccc23)cc1 [GSK993273],4
16,Cn1ccc2ncnc(Oc3ccc(NC(=O)Nc4cccc(C(F)(F)F)c4)c(Cl)c3)c21,53
17,O=C(Nc1n[nH]c2cc(-c3ccco3)ccc12)C1CC1 [SB-737447],0
18,Cc1ccc(C(=O)Nc2ccc(Oc3ccc4nc(NC(=O)C5CC5)cn4c3)c(F)c2)c(=O)n1-c1ccccc1,80
19,Cc1n[nH]c2cc(Nc3ccnc(Nc4cccc(CN5CCOCC5)c4)n3)ccc12 [GW682569],89

row,Compound,%Inh [%]
1,Cn1ccc2ncnc(Oc3ccc(NC(=O)Nc4cnn(C(C)(C)C)c4)c(Cl)c3)c21,30
2,Cn1ccc2ncnc(Oc3ccc(NC(=O)Nc4cccc(C(F)(F)F)c4)c(F)c3)c21,21
3,Cl.Cl.NC[C@H](CC1CCCCC1)NC(=O)c1ccc(-c2ccnc3[nH]ccc23)s1 [GSK1581428],5
4,COc1cccc(C2=C(Nc3cccc(Cl)c3)C(=O)NC2=O)c1 [SB-341556],0
5,C[C@@H](Oc1cc(-n2cnc3cc(-c4cnn(C)c4)ccc32)sc1C(N)=O)c1ccccc1Cl [GSK580432],57
6,Cc1ccc2c(-c3ccnc(Nc4ccc(C(F)(F)F)cc4)n3)cnn2n1 [GW819776],7
7,CCn1c(-c2nonc2N)nc2cncc(Br)c21 [SB-738004],0
8,CCN1CCN(CCCC(=O)Nc2n[nH]c3nc(-c4ccc(O)cc4)c(Br)cc23)CC1 [SB-731579],0
9,CN1CCN(CCCNc2nccc(-c3c(-c4ccc(F)cc4)nn4cc(C(N)=O)ccc34)n2)CC1 [GW622475],0
10,COC(=O)c1cccc(NC(=O)NC2CCN(c3ccnc(NCc4ccc(F)cc4)n3)CC2)c1 [GSK1379860],0
11,CC(=O)c1c(-c2ccncc2)[nH]c(-c2ccncc2)c1C [GW493036],4
12,CN1CCN(CCNc2nc3cc(Oc4ccc(NC(=O)Nc5cc(C(F)(F)F)ccc5F)cc4)ccc3[nH]2)CC1.Cl.Cl [GW768504],0
13,COc1cc2ncn(-c3cc(OCC4CCCCC4)c(C(N)=O)s3)c2cc1OC [GSK204559],12
14,O=C(NCC1CC1)c1ccc(-c2cc(C(=O)NC3CC3)ccc2F)cc1 [GW810445],7
15,CS(=O)c1ccc(-c2coc3ccc(-c4n[nH]c(=O)o4)cc23)cc1 (centres unmarked),9
16,Cc1ccn2nc(-c3ccc(F)cc3)c(-c3ccncc3)c2c1.Cl [GW457859],0
17,Cc1ccc(CC(=O)N2CCc3cc(-c4cn(C)c5ncnc(N)c45)ccc32)cc1 [GSK2634758],15
18,CCOC(=O)N1CCC(n2cnc(-c3ccc(F)cc3)c2-c2ccnc(N)n2)CC1 [SB-219952],4

# Test system: MLK2
# Conditions: concentration: 1 μM,replicates: in singlicate; n = 1
row,Compound,%Inh [%]
1,CCCC(=O)Nc1n[nH]c2ncccc12 [SB-601436],0
2,CC(C)S(=O)(=O)N1CCN(Cc2ccc3c(c2)nc(NC(=O)c2ccsc2)n3C[C@H](O)c2ccccc2)CC1 [GW635815],43
3,Cn1ccc2ncnc(Oc3ccc(NC(=O)Nc4cncc(C(F)(F)F)c4)c(Cl)c3)c21,0
4,CN(c1ccc2c(c1)nc(NCc1ccc(F)cc1)n2C)c1ccnc(Nc2ccc(CS(C)(=O)=O)cc2)n1.Cl [GW813244],44
5,C[C@@H](Oc1cc(-n2cnc3ccc(-c4ccncc4)cc32)sc1C(N)=O)c1ccccc1Cl [GSK483724],23
6,C[C@@H]1CNc2c(sc3ccc4nc(-c5ccncc5)ccc4c23)C(=O)N1,0
7,COc1cc(Nc2nccc(N3CCC(NC(=O)c4cccc(C#N)c4)C3)n2)cc(OC)c1OC (centres unmarked) [GSK1379751],34
8,Cn1ccc2ncnc(Oc3ccc(NC(=O)Nc4ccnc(C(F)(F)F)c4)c(Cl)c3)c21,0
9,Cn1cc(-c2cccc3c(N)c(C(N)=O)nnc23)cn1,2
10,CC(=O)Nc1nc2cnc(Nc3cc(NC(=O)c4cccc(CC(C)(C)C#N)c4)ccc3C)nc2s1,14
11,COc1cccc(CNC(=O)NC2CCN(c3ccnc(Nc4cc(OC)c(OC)c(OC)c4)n3)C2)c1 (centres unmarked) [GSK1379765],26
12,O=C(Nc1cccc(C(F)(F)F)c1)c1cccc(Oc2ccc3nccn3n2)c1,7
13,OCCn1cc(-c2cnc3nnn(Cc4ccc5ncccc5c4)c3n2)cn1,0
14,Cc1cccc(-c2nc(Nc3ccncc3)c3sccc3n2)n1 [GW869641],34
15,CS(=O)(=O)Nc1ccc(-c2ccnc3[nH]ccc23)cc1 [GSK993273],33
16,Cn1ccc2ncnc(Oc3ccc(NC(=O)Nc4cccc(C(F)(F)F)c4)c(Cl)c3)c21,12
17,O=C(Nc1n[nH]c2cc(-c3ccco3)ccc12)C1CC1 [SB-737447],34
18,Cc1ccc(C(=O)Nc2ccc(Oc3ccc4nc(NC(=O)C5CC5)cn4c3)c(F)c2)c(=O)n1-c1ccccc1,92.4
19,Cc1n[nH]c2cc(Nc3ccnc(Nc4cccc(CN5CCOCC5)c4)n3)ccc12 [GW682569],38

row,Compound,%Inh [%]
1,Cn1ccc2ncnc(Oc3ccc(NC(=O)Nc4cnn(C(C)(C)C)c4)c(Cl)c3)c21,26
2,Cn1ccc2ncnc(Oc3ccc(NC(=O)Nc4cccc(C(F)(F)F)c4)c(F)c3)c21,0
3,Cl.Cl.NC[C@H](CC1CCCCC1)NC(=O)c1ccc(-c2ccnc3[nH]ccc23)s1 [GSK1581428],0
4,COc1cccc(C2=C(Nc3cccc(Cl)c3)C(=O)NC2=O)c1 [SB-341556],16
5,C[C@@H](Oc1cc(-n2cnc3cc(-c4cnn(C)c4)ccc32)sc1C(N)=O)c1ccccc1Cl [GSK580432],49
6,Cc1ccc2c(-c3ccnc(Nc4ccc(C(F)(F)F)cc4)n3)cnn2n1 [GW819776],35
7,CCn1c(-c2nonc2N)nc2cncc(Br)c21 [SB-738004],0
8,CCN1CCN(CCCC(=O)Nc2n[nH]c3nc(-c4ccc(O)cc4)c(Br)cc23)CC1 [SB-731579],0
9,CN1CCN(CCCNc2nccc(-c3c(-c4ccc(F)cc4)nn4cc(C(N)=O)ccc34)n2)CC1 [GW622475],16
10,COC(=O)c1cccc(NC(=O)NC2CCN(c3ccnc(NCc4ccc(F)cc4)n3)CC2)c1 [GSK1379860],0
11,CC(=O)c1c(-c2ccncc2)[nH]c(-c2ccncc2)c1C [GW493036],0
12,CN1CCN(CCNc2nc3cc(Oc4ccc(NC(=O)Nc5cc(C(F)(F)F)ccc5F)cc4)ccc3[nH]2)CC1.Cl.Cl [GW768504],40
13,COc1cc2ncn(-c3cc(OCC4CCCCC4)c(C(N)=O)s3)c2cc1OC [GSK204559],33
14,O=C(NCC1CC1)c1ccc(-c2cc(C(=O)NC3CC3)ccc2F)cc1 [GW810445],0
15,CS(=O)c1ccc(-c2coc3ccc(-c4n[nH]c(=O)o4)cc23)cc1 (centres unmarked),6
16,Cc1ccn2nc(-c3ccc(F)cc3)c(-c3ccncc3)c2c1.Cl [GW457859],0
17,Cc1ccc(CC(=O)N2CCc3cc(-c4cn(C)c5ncnc(N)c45)ccc32)cc1 [GSK2634758],17
18,CCOC(=O)N1CCC(n2cnc(-c3ccc(F)cc3)c2-c2ccnc(N)n2)CC1 [SB-219952],0

# Reference: article PMC5540273 (PLoS ONE, 2017)
